Our source for the Potency values is PubChem BioAssay (Tox21).

Experiment [1] is described as follows: qHTS assay to identify small molecule antagonists of the thyroid receptor (TR) signaling pathway - cell viability counter screen (AID 743064). Further: nearly all actives have a fitted effect of over 50% in size. Put shortly:
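GH3.TRE-Luc rat pituitary cells carrying a TRE-luciferase reporter were treated with compound plus 1 nM T3 (final) for 23.5 h at 37 °C. Viability was then read in the same wells by CellTiter-Fluor fluorescence after a further 30 min.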

Experiment [2] has as its system thyroid hormone receptor (rat, GH3 cells). Nature of the experiment: qHTS assay to identify small molecule agonists of the thyroid receptor (TR) signaling pathway (AID 743066; calls by dose curve). In general terms: In qHTS, concentration-response curves come from the screen itself.
Experiment [3] concerns the target Estrogen receptor (Homo sapiens) (UniProt P03372). Description: qHTS assay to identify small molecule antagonists of the estrogen receptor alpha (ER-alpha) signaling pathway (AID 743069; active means well fitted curve in the direction sought with a large enough effect in the signal ratio in the repeat runs, not every such curve was filed as active; the % refers to the signal ratio). The method in brief:
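Fluorescence intensity from a beta-lactamase FRET substrate served as the read-out. Cells: HEK293 with stably integrated ER-alpha-UAS-bla reporter. Agonist 17beta-estradiol was co-added with compounds; incubation 18 hr at 37C, substrate 2 hr at room temperature.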

Experiment [4] in a line: qHTS assay to identify small molecule antagonists of the estrogen receptor alpha (ER-alpha) signaling pathway - cell viability counter screen (AID 743074; calls by dose curve; further: nearly all actives have a fitted effect of over 45% in size; further: potency means the concentration at half of the fitted maximal effect).
Experiment [5] concerns the target Estrogen receptor (Homo sapiens) (UniProt P03372). Nature of the experiment: qHTS assay to identify small molecule agonists of the estrogen receptor alpha (ER-alpha) signaling pathway (AID 743075; calls by dose curve).
For experiment [6] the target is unchanged. Nature of the experiment: qHTS assay to identify small molecule agonists of the estrogen receptor alpha (ER-alpha) signaling pathway using the BG1 cell line (AID 743079). Further: nearly all actives have a fitted effect of over 20% in size. As to conditions: BG1Luc4E2 cells, ERE-luciferase agonist, 22 h; activation: at 70.3 µM (top of the series) unless noted.
The nature of experiment [7]: qHTS assay to identify small molecule antagonists of the estrogen receptor alpha (ER-alpha) signaling pathway using the BG1 cell line (AID 743080; calls by dose curve;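 further: BG1 cells stimulated with 17beta-estradiol alongside compound; nearly all actives have a fitted effect of over 25% in size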; further: potency means the concentration at half of the fitted maximal effect). The method in brief:
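Endogenous full-length ER-alpha in BG1-Luc-4E2 cells drives a stably integrated 4×ERE luciferase gene; compounds were tested against 17beta-estradiol over 21.5 h, with luminescence and multiplexed viability fluorescence recorded.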

The nature of experiment [8]: qHTS assay to identify small molecule antagonists of the estrogen receptor alpha (ER-alpha) signaling pathway using the BG1 cell line - cell viability counter screen (AID 743081).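 Further: compound given together with 17beta-estradiol as the ER stimulus; nearly all actives have a fitted effect of over 45% in size.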
The target of a further experiment is Aromatase (Homo sapiens) (UniProt P11511). Nature of the experiment: qHTS assay to identify aromatase inhibitors (AID 743083). Further: nearly all actives have a fitted effect of over 55% in size. Further: potency means the concentration at half of the fitted maximal effect.
The nature of experiment [9]: qHTS assay to identify aromatase inhibitors - cell viability counter screen (AID 743084).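 Further: cells stimulated with testosterone during compound exposure; nearly all actives have a fitted effect of over 55% in size.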
In experiment [10] the target is Aryl hydrocarbon receptor (Homo sapiens) (UniProt P35869). Nature of the experiment: qHTS assay to identify small molecule that activate the aryl hydrocarbon receptor (AhR) signaling pathway (AID 743085). Further: nearly all actives have a fitted effect of over 15% in size. Further: potency means the concentration at half of the fitted maximal effect.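 On activation: HG2L7.5c1 human HepG2 liver cells with stably integrated DRE-driven firefly reporter.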 The method in brief:
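HepG2 cells (HG2L7.5c1) stably carrying a firefly luciferase reporter driven by 20 dioxin responsive elements were exposed to compound for 24 h at 37C after a 5 h settling period; luminescence rise (ONE-Glo) indicated activation.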

Experiment [11] in a line: qHTS assay to identify small molecule that activate the aryl hydrocarbon receptor (AhR) signaling pathway - cell viability counter screen (AID 743086).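 Further: HepG2 liver cells carrying the AhR DRE luciferase reporter; nearly all actives have a fitted effect of over 45% in size.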 The method in brief:
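Cytotoxicity counter screen: CellTiter-Fluor signal (30 min, 37 C) in 4000 HepG2 cells/well carrying the DRE-luciferase reporter, following 24 h compound exposure at 37 C.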

Experiment [12] deals with Peroxisome proliferator-activated receptor gamma (Homo sapiens) (UniProt P37231). Nature of the experiment: qHTS assay to identify small molecule agonists of the peroxisome proliferator-activated receptor gamma (PPARg) signaling pathway (AID 743094; active means well fitted activation curve with a large enough effect in the signal ratio in the repeat runs, not every such curve was filed as active; the % refers to the signal ratio). The method in brief:
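HEK293H PPARg-bla cells, 5 h settle at 37C/5% CO2; compound (DMSO) 17 h, 37C; B/G FRET substrate 1 h RT; fluorescence intensity read-out. qHTS format.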

Experiment [13] has the same target. Nature of the experiment: qHTS assay to identify small molecule antagonists of the peroxisome proliferator-activated receptor gamma (PPARg) signaling pathway (AID 743191; calls by dose curve; further: nearly all actives have a fitted effect of over 30% in size; further: potency means the concentration at half of the fitted maximal effect). The method in brief: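 Beta-lactamase reporter under UAS control in HEK293H PPARg-bla cells; compound treatment 17 h at 37C. Read-out: fluorescence intensity after 1 h room-temperature incubation with LiveBLAzer B/G FRET substrate.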

Experiment [14] in a line: qHTS assay to identify small molecule antagonists of the peroxisome proliferator-activated receptor gamma (PPARg) signaling pathway - cell viability counter screen (AID 743194). Further: nearly all actives have a fitted effect of over 55% in size. Further: potency means the concentration at half of the fitted maximal effect. As to conditions: Potency: co-treated with 50 nM rosiglitazone unless noted. The method in brief:
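Viability was measured as CellTiter-Glo luminescence in GeneBLAzer PPARg UAS-bla HEK293H cells. These cells had been exposed 17 h at 37 C to compounds together with rosiglitazone at 50 nM final, with the beta-lactamase readout taken in the same wells.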

The nature of experiment [15]: qHTS assay for small molecule agonists of the antioxidant response element (ARE) signaling pathway (AID 743202; active means well fitted activation curve with a large enough effect in the signal ratio in the repeat runs, not every such curve was filed as active; the % refers to the signal ratio). Put shortly:
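Beta-lactamase reporter activity, read as fluorescence intensity, reflects ARE/Nrf2 pathway induction in HepG2 cells after 16 h compound exposure at 37 C; substrate loading was 2 h at room temperature.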

The nature of experiment [16]: qHTS assay for small molecule agonists of the antioxidant response element (ARE) signaling pathway - cell viability counter screen (AID 743203; calls by dose curve; further: nearly all actives have a fitted effect of over 55% in size). Put shortly:
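Luminescence read-out (CellTiter-Glo, 30 min at room temperature) measured cell viability in the same wells as the ARE beta-lactamase reporter. HepG2 ARE-bla cells were treated with compounds for 16 hrs at 37C/5% CO2.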

Experiment [17] is described as follows: qHTS assay for small molecule activators of the heat shock response signaling pathway - cell viability counter screen (AID 743209). Further: nearly all actives have a fitted effect of over 50% in size. Further: potency means the concentration at half of the fitted maximal effect. Put shortly:
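HSE-bla HeLa; 1500 cells/well; overnight 37 C, 5% CO2; compound 5 h 37 C; LiveBLAzer B/G substrate 2.5 h RT; CellTiter-Glo 30 min RT; luminescence.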

A short description of experiment [18]: qHTS assay for small molecule activators of the heat shock response signaling pathway (AID 743210; active means well fitted activation curve with a large enough effect in the signal ratio in the repeat runs, with a control signal flat, not every such curve was filed as active; the % refers to the signal ratio;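 further: HeLa cells with beta-lactamase reporter driven by heat shock elements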). Put shortly:
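Fluorescence from a cleaved B/G FRET substrate (2.5 h, room temp) reports HSE-driven beta-lactamase in HeLa cells treated 5 h at 37 C with DMSO-dissolved compounds.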

Where “and” joins values, the source holds several entries; their conditions need not be identical. Identical values can stand only once. Results filed as inconclusive are left out. More than one record can exist for a structure, and the calls need not agree. Calls of active or inactive are those of the source. Unless noted, the call rests on the fitted dose curve; in most records, active means well fitted curve in the direction sought with a large enough effect in the repeat runs; inconclusive means weak or mixed curves; inactive means no such curve, though single readings can be large; an effect the other way counts as inactive or inconclusive.

Sequence of Peroxisome proliferator-activated receptor gamma (Homo sapiens) (P37231 whole entry, looked up): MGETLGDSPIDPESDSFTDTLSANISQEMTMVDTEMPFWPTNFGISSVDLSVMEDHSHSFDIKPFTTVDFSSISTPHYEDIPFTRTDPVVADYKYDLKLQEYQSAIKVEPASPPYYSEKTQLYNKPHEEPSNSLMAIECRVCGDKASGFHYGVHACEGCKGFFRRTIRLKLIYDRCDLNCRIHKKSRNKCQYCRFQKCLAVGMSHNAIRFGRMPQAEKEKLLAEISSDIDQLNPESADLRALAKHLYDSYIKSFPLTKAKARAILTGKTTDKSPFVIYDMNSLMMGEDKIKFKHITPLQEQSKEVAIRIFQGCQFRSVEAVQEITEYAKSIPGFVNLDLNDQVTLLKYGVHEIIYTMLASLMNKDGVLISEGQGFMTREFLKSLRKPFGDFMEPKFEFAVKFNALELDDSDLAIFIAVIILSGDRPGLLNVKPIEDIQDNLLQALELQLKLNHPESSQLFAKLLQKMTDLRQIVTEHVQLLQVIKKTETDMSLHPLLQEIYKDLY
Sequence of Aryl hydrocarbon receptor (Homo sapiens) (P35869 whole entry, looked up): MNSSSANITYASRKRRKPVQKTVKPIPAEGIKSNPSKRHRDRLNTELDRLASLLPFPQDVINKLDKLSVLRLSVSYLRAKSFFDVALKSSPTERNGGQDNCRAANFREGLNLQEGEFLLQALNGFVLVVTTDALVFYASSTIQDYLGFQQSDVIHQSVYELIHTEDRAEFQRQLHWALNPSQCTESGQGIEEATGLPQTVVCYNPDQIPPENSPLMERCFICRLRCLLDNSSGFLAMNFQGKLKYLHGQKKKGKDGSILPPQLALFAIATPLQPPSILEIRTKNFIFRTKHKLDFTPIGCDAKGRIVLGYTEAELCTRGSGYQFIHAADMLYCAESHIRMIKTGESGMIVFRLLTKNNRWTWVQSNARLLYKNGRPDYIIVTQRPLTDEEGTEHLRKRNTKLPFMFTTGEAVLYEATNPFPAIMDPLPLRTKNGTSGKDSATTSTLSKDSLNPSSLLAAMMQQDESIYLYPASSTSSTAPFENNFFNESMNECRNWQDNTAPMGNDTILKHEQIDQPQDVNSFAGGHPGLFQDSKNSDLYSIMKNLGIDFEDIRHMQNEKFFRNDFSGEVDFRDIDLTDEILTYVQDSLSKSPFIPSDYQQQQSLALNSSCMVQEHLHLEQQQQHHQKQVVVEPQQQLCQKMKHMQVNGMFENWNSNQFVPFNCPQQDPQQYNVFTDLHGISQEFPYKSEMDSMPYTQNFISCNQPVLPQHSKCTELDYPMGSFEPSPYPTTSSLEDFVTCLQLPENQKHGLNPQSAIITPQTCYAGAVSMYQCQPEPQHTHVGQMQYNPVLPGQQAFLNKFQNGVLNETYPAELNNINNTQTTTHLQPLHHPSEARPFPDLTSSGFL
Sequence of Estrogen receptor (Homo sapiens) (P03372 whole entry, looked up): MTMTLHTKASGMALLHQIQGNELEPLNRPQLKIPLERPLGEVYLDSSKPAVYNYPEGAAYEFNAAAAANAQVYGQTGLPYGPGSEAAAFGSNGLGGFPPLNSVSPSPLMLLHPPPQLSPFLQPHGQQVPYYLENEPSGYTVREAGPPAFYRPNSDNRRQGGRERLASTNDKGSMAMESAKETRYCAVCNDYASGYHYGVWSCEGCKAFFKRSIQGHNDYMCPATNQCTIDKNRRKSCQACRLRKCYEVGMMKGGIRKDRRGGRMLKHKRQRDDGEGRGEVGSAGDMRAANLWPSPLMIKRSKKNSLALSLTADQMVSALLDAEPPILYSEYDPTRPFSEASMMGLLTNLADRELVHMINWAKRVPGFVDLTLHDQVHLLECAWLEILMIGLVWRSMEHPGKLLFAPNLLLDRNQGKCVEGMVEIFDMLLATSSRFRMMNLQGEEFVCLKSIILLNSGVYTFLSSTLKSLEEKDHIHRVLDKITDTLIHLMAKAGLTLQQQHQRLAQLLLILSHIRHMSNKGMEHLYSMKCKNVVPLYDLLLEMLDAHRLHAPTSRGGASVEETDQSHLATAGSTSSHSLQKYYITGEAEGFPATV
Sequence of Aromatase (Homo sapiens) (P11511 whole entry, looked up): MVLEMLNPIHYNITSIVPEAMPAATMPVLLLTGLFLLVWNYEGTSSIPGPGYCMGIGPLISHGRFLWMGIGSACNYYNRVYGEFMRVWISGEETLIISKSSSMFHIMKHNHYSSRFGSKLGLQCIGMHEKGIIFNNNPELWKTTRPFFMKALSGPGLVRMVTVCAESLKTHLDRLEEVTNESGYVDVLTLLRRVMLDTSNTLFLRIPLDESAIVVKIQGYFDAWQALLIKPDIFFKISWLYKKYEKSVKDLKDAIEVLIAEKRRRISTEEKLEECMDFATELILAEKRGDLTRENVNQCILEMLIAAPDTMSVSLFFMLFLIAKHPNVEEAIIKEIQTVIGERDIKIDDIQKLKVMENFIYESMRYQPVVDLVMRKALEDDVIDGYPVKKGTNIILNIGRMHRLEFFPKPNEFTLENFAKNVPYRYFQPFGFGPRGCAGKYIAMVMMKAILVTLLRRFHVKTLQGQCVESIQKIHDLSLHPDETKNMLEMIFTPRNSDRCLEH

For `COP(=S)(OC)SCn1nnc2ccccc2c1=O`, the Potency entry in [1], in [2], in experiment [3], in [4], in experiment [5] and in experiment [6] was “inactive” each time. In addition, the Potency result in [7], in experiment [8], in [9], in [10], in experiment [11] and in experiment [12] was “inactive” each time. Besides, the Potency entry in [14], in experiment [15], in experiment [16], in experiment [17] and in experiment [18] was “inactive” each time. For the same compound, the Potency is 54.5 µM (active) with Aromatase (Homo sapiens) and 49 µM (active) in experiment [13].
As to `CCCCC(C#N)(Cn1cncn1)c1ccc(Cl)cc1` (configuration not stated), the Potency entry in [1], in [2], in experiment [3], in experiment [4], in [5] and in [6] was “inactive” each time. In addition, the Potency entry in experiment [8], in [9], in experiment [10], in [11], in [12] and in experiment [13] was “inactive” each time. Moreover, the Potency entry in experiment [14], in experiment [15], in [16], in experiment [17] and in [18] was “inactive” each time. The Potency in [7] is 30.5 µM (active) and 61.1 µM (active); with Aromatase (Homo sapiens), 4.84 µM (active) and 3.86 µM (active).
Consider `CCCCCCCCCC(CC)c1ccc(S(=O)(=O)O)cc1` (configuration not stated), for which the Potency result in experiment [2], in experiment [8], in [9], in experiment [11] and in experiment [15] was “inactive” throughout. The Potency result in [4] is “inactive and 43.6 µM (active)”; in experiment [14] it was “inactive and 15.5 µM [setting not given] (active)”; in experiment [17], “inactive and 39.9 µM (active)”.
With `c1ccc(C2CO2)cc1` (configuration not stated), the Potency result (in experiment [1]; in [4]; in experiment [8]; with Aromatase (Homo sapiens); in [9]; in experiment [10]) was “inactive” each time. The Potency result in experiment [11], in experiment [12], in experiment [13], in [14], in [15] and in [16] was “inactive” each time. Further, the Potency entry in experiment [17] and in experiment [18] was “inactive” throughout.
As for `CCN(CC)C(=O)C(C)Oc1cccc2ccccc12` (configuration not stated), the Potency result in experiment [1], in experiment [2], in experiment [3], in [4], in [5] and in experiment [6] was “inactive” in each case. The Potency entry in [8], in [9], in [12], in [13], in experiment [14] and in experiment [15] was “inactive” in each case. Besides, the Potency entry in experiment [16], in experiment [17] and in [18] was “inactive” in each case. Further, the Potency is 34.4 µM (active) with Aromatase (Homo sapiens); 54.9 µM (active) and 30.6 µM (active) in [10].
Consider `C[N+](C)(C)CC(=O)O`, for which the Potency entry in experiment [1], in experiment [2], in experiment [3], in [4], in experiment [5] and in [6] was “inactive” in each case. In addition, the Potency result (in experiment [7]; in [8]; with Aromatase (Homo sapiens); in experiment [9]; in experiment [10]; in experiment [11]) was “inactive” each time. For the same compound, the Potency entry in experiment [12], in experiment [13], in [14], in experiment [15], in experiment [16] and in experiment [17] was “inactive” in each case.
Take `Cc1cc(Cl)ccc1N=CN(C)C`: the Potency result (in [1]; in [4]; in experiment [8]; in the experiment with Aromatase (Homo sapiens); in experiment [9]; in experiment [10]) was “inactive” each time. The Potency entry in experiment [11], in experiment [12], in [14], in experiment [15], in experiment [16] and in experiment [17] was “inactive” each time.
